Only some compounds are listed: those with a hit (about 14% of all), similar ones and a draw of the others.
HCMV inh: blocks human cytomegalovirus replication. HFF cells, HCMV-luciferase reporter, 72 h; stronger effect = lower value. activity change, negative = inhibition, % at 57.5 µM. 410,000 tested, 4.5% active; in the data active = activity change below about -60%; inconclusive = no clear call, values can overlap the other calls; inactive = above about -39%
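Two-dose cell screen: HFF monolayers treated with compounds and infected with luciferase-expressing HCMV at 1 PFU/cell, 72 h at 37C, then lysed for luciferase measurement.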
Sm TGR block: blocks Schistosoma mansoni thioredoxin glutathione reductase | Q962Y6 | purified TGR, DTNB reduction, TNB absorbance 405 nm | Potency, µM (doses to about 114 µM), most hits filed as inhibitors | 360,000 tested, 3% active | AID 485364; also: nearly all actives have a fitted effect of over 60% in size
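Kinetic colorimetric format: TGR-catalysed, NADPH-driven DTNB reduction monitored via TNB absorbance. Enzyme dispensed at 20 nM; compound exposure 15 min at room temperature before reaction start.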
Pf growth 96h: P. falciparum growth inhibition at 96 hours; P. falciparum luciferase reporter growth, 96 h; Potency, µM (highest dose often 28.7 µM), actives largely listed as inhibitors; 320,000 tested, 6.9% active
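Plates of compound plus infected erythrocytes (2% hematocrit, 0.05% parasitemia final) incubate 96 hours, 37 C, 5% CO2. Detection reagent added; reduced luminescence from the parasites' luciferase reporter flags inhibition.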
Giardia FBPA inh: blocks Giardia fructose-bisphosphate aldolase activity; purified Giardia FBPA; A8B2U2; Potency, µM (highest dose often 59.6 µM), actives largely listed as inhibitors; 290,000 tested, 0.71% active; also: nearly all actives have a fitted effect of over 55% in size
Target sequence (A8B2U2 whole entry, looked up): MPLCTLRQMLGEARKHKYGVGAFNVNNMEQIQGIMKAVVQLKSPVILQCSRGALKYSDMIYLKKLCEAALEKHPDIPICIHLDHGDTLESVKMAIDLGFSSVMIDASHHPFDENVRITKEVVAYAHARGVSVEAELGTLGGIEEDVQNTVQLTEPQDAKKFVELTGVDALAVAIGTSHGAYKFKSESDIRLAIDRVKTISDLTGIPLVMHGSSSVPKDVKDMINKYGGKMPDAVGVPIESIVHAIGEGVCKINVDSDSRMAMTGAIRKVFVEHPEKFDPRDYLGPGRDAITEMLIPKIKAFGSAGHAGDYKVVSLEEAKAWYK
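Giardia FBPA (40 nM reagent) was preincubated 10 min at RT with compound (up to 57.5 uM final), then substrate plus GAPDH/TPI/NAD/arsenate coupling system with diaphorase/resazurin was added; resorufin fluorescence (525/598 nm) was read after 20 min.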
Pf growth 48h: inhibits P. falciparum growth in the first generation, 48 h. Potency, µM (series often up to 28.7 µM), actives largely listed as inhibitors. P. falciparum luciferase growth in erythrocytes, 48 h. 310,000 tested, 5.9% active
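Erythrocytes infected with P. falciparum carrying an integrated firefly luciferase reporter (2% hematocrit, 0.1% parasitemia final) were exposed to compounds in RPMI 1640 with 0.5% Albumax at 37 C, 5% CO2. Growth inhibition was scored as reduced luminescence.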
Of the large screens only hits and unclear results are named; the others gave an inactive call; ! = a repeat was not active. Unless noted, calls follow the shape of the dose curve; as a rule, active = well fitted curve in the direction sought with a large enough effect; inconclusive = small, poorly fitted or top-dose-only effect, or another doubt; inactive = no such curve, though single readings can be large; an effect the other way counts as inactive or inconclusive.

Cc1ccc(CN2CCNC(=O)C2CC(=O)O)o1 (centres undefined)	Sm TGR block 45µM
CC1(c2nnc(Cc3ccccc3)o2)CC(c2cccc([N+](=O)[O-])c2)=NO1 (centres undefined)	Sm TGR block 44.7µM (no result: Giardia FBPA inh)
CSc1ccccc1NC(=O)c1ccccc1C	HCMV inh inconclusive (no result: Sm TGR block)
CCN(C(=O)c1nn(-c2ccc(OC)cc2)c(=O)c2c1c1ccccc1n2C)c1ccc(OC)cc1	Giardia FBPA inh inconclusive
COc1ccc([N+](=O)[O-])cc1N(CC(=O)O)S(C)(=O)=O	none (no result: Sm TGR block)
CC(C)CC1C(=O)N(Cc2cn(CCC3OCCO3)nn2)CCS(=O)(=O)N1Cc1ccc(-c2ccc(F)cc2)cc1 (centres undefined)	none (no result: Sm TGR block, Pf growth 96h, Giardia FBPA inh, Pf growth 48h)
CN1CCc2c(sc(NC(=O)c3ccc(S(=O)(=O)N4CCCCCC4)cc3)c2C(N)=O)C1	Pf growth 96h inconclusive, Pf growth 48h inconclusive (no result: HCMV inh, Giardia FBPA inh)
Cn1nnnc1SCCNCc1ccccc1OCc1ccc(Cl)cc1Cl	none (no result: Pf growth 96h, Giardia FBPA inh, Pf growth 48h)
C#CCOCCOCCOCCNc1nc(N2CCN(C(=O)CCCCCCCCCCNC(=O)[C@H](CCCCN)n3cc(CCO)nn3)CC2)nc(N2CCN(C(=O)CCCCCCCCCCNC(=O)[C@@H]([C@H](C)O)n3cc(C)nn3)CC2)n1	Sm TGR block 18µM, Pf growth 96h inconclusive, Pf growth 48h 0.29µM (no result: HCMV inh, Giardia FBPA inh)
COc1ccc(C(=O)NC(=S)Nc2ccc(CN3CCOCC3)cc2)cc1Cl	HCMV inh inconclusive, Sm TGR block 14µM, Pf growth 96h inconclusive, Pf growth 48h inconclusive (no result: Giardia FBPA inh)
CCOC(=O)c1c(NC(=O)C2COc3ccccc3O2)sc2c1CCN(Cc1ccccc1)C2 (centres undefined)	Pf growth 96h 2.3µM, Pf growth 48h 4.7µM
NC(=O)c1nsc(C(=O)N(c2ccccc2)C(C(=O)NCC2CCCO2)c2cccs2)c1N (centres undefined)	Pf growth 96h inconclusive
Cc1ccc(CNC(=O)Cn2cc3c(n2)-c2c(oc(C(=O)N4CCOCC4)c2C)CC3)cc1	HCMV inh inconclusive (no result: Pf growth 96h, Giardia FBPA inh, Pf growth 48h)
COC(=O)c1[nH]c2c(c1C)C(=O)CC(c1ccccc1)C2 (centres undefined)	HCMV inh -69, Pf growth 48h inconclusive
CC(C)(C)Cc1c(-c2ccc(C#N)cc2)nc2c(Cl)cc(C(F)(F)F)cn12	HCMV inh -83 (no result: Sm TGR block, Pf growth 96h, Giardia FBPA inh, Pf growth 48h)
Brc1ccc(C2Nc3cccc4cccc(c34)N2)s1	Sm TGR block 20µM, Giardia FBPA inh inconclusive, Pf growth 48h inconclusive
CCOc1ccc(CCNC(=O)c2cc([N+](=O)[O-])ccc2N2CCOCC2)cc1OCC	Pf growth 96h inconclusive, Pf growth 48h inconclusive
COC(=O)CN(c1cccc(OC)c1)S(C)(=O)=O	Pf growth 96h 5.9µM
S=C(NCCNC(=S)Nc1ccccc1)Nc1ccccc1	Pf growth 96h inconclusive, Giardia FBPA inh inconclusive
CCOc1ccc(NC(=O)c2ccco2)cc1	none (no result: Pf growth 96h)
O=c1cc(O)c2c(=O)n(-c3ccccc3)c3ccccc3c2o1	Pf growth 96h 12µM
C/C(=N\Nc1nc(-c2ccccc2O)nc2ccccc12)c1ccccc1	Pf growth 96h inconclusive, Pf growth 48h 0.52µM
Cc1ccc(CNCC(=O)Nc2ccc(N3CCOCC3)cc2)cc1	Giardia FBPA inh inconclusive
COc1ccc2oc(=O)c(C(=O)N3CCN(C(=O)c4ccco4)CC3)cc2c1	Sm TGR block 39.8µM, Pf growth 96h inconclusive
CCCCCC(=O)/C=C/[C@@H]1[C@@H](C/C=C\CCCC(=O)O)[C@@H](O)C[C@H]1O	none (no result: HCMV inh, Sm TGR block, Pf growth 96h, Pf growth 48h)
C=C(C)Cn1c2ccc(NC(=O)NCc3ccc(F)cc3)cc2c(=O)n1C	none (no result: Sm TGR block, Pf growth 96h, Giardia FBPA inh, Pf growth 48h)
CCN(C(=O)Cc1ccc(Br)cc1)C1CCCCC1	none
Cn1c(=O)c2c(nc(CN3CCN(Cc4ccccc4)CC3)n2Cc2ccccc2)n(C)c1=O	Pf growth 96h inconclusive, Pf growth 48h inconclusive (no result: HCMV inh)
COc1cc(-c2n[nH]c3ccnc(-c4cccc(C(F)(F)F)c4)c23)cc(OC)c1OC	none (no result: Sm TGR block, Pf growth 96h, Giardia FBPA inh, Pf growth 48h)
CCn1cc(C2=NOC(C(=O)O)C2)c(C)n1 (centres undefined)	Pf growth 96h 5.86µM
CCc1noc(C)c1C(=O)N(C)CC(=O)Nc1ccc(F)c(F)c1F	none (no result: Giardia FBPA inh)
CCOC(=O)C1CCCN(C(=O)c2ccc3c(c2)NC(=O)C(N2CCOCC2)S3)C1 (centres undefined)	Pf growth 96h inconclusive, Pf growth 48h 8.3µM
OC(CSc1ccccc1)CN1CCN(c2ccccc2)CC1 (centres undefined)	HCMV inh -102 (no result: Sm TGR block, Pf growth 96h, Giardia FBPA inh, Pf growth 48h)
COc1ccc(/C=N/NC(=O)CC(=O)NCCc2ccccc2)cc1OC	none
COC(C[C@@H](O)CC(=O)[C@@H](C)OCc1ccccc1)OC	none
CCOC(=O)N1CCN(Cc2nc3cc(NC(=O)C(C)C)ccc3n2C(C)C)CC1	HCMV inh inconclusive (no result: Pf growth 96h, Giardia FBPA inh, Pf growth 48h)
CCN(CC)CCCNC(=O)C1c2ccccc2C(=O)N(CCOC)C1c1ccc(F)cc1 (centres undefined)	Pf growth 96h 13µM
Nc1c2c(nc3ccccc13)CCCC2	Pf growth 96h 8.5µM, Pf growth 48h inconclusive
C[C@@H]1CN([C@H](C)CO)C(=O)CCCn2nncc2CO[C@H]1CN(C)CC1CC1	none (no result: Sm TGR block, Pf growth 96h, Giardia FBPA inh, Pf growth 48h)
CCOC(=O)N1CCN(/[N+]([O-])=N/Oc2ccc([N+](=O)[O-])cc2[N+](=O)[O-])CC1	none (no result: HCMV inh, Sm TGR block, Pf growth 96h, Pf growth 48h)
COCCN(Cc1cn(C)nc1-c1ccccc1F)C(C)C	Pf growth 96h 9.3µM
O=C(Nc1ccccc1O)c1ccc2c(c1)C(=O)N(N1C(=O)c3ccccc3C1=O)C2=O	Pf growth 96h 9.3µM
CC(=O)c1ccc(C(=O)N(C)C2CCCN(Cc3ccccc3F)C2)s1 (centres undefined)	none
O=C(O)/C=C/c1ccc(S(=O)(=O)N2CCN(CCN3C(=O)C4C5C=CC(C5)C4C3=O)CC2)cc1 (centres undefined)	HCMV inh inconclusive, Pf growth 96h 1.9µM, Pf growth 48h inconclusive
COc1ccc(/C=C2\Sc3ccc(C(=O)N4CCc5ccccc5C4)cc3N(C)C2=O)cc1	Pf growth 96h inconclusive (no result: HCMV inh)
CCC1CCc2c(sc(NC(=O)C3c4ccccc4Oc4ccccc43)c2C#N)C1 (centres undefined)	none (no result: Pf growth 96h, Giardia FBPA inh, Pf growth 48h)
O=C(CCN1C(=O)COc2ccccc21)N1CCN(c2ccccc2)CC1	none
CCOc1ccc(C(c2c(C)n(C)n(-c3ccccc3)c2=O)c2c(C)n(C)n(-c3ccccc3)c2=O)c(O)c1	none (no result: Sm TGR block, Pf growth 96h, Giardia FBPA inh, Pf growth 48h)
Cc1cccc(NC(=O)NCCc2c[nH]c3ccccc23)c1	none
OC[C@H](O)[C@H](O)[C@@H](O)[C@@H](O)[C@@H]1SC(c2ccccc2)=NN1c1ccccc1	Sm TGR block inconclusive, Pf growth 96h inconclusive, Pf growth 48h 13.1µM
O=c1cc(-c2ccccc2Br)[nH]c2ccccc12	HCMV inh -90 (no result: Sm TGR block, Pf growth 96h, Giardia FBPA inh, Pf growth 48h)
Nc1nc(-c2ccc(Cl)cc2)nn1C(=O)c1cccs1	Pf growth 96h 13µM
